# Test results: PubChem BioAssay (Tox21)
# Values joined by “and” are separate entries in the source; they are usually repeats but may differ in a detail not shown here. Equal values may be shown once. Records with an inconclusive call do not appear. Where a call stands in place of a potency, no number is given. Where a structure was tested more than once in an assay, its records may differ in their call. Active and inactive are the calls of the source. Unless noted, the call rests on the fitted dose curve; in most records, active means well fitted curve in the direction sought with a large enough effect in the repeat runs; inconclusive means weak or mixed curves; inactive means no such curve, though single readings can be large; an effect the other way counts as inactive or inconclusive.
# Tests used:
# [1] = qHTS assay to identify small molecule HDAC inhibitors (AID 1259364); further: nearly all actives have a fitted effect of over 45% in size; further: potency means the concentration at half of the fitted maximal effect
# Summary of the method: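 Wild-type HCT-116 cells were plated overnight, exposed to compounds for 2 h at 37 °C, then given HDAC-Glo class I/II luminogenic reagent for 30 min at room temperature before luminescence was read.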
# [2] = qHTS assay to identify small molecule HDAC inhibitors - cell viability counter screen (AID 1259365); further: series mostly up to about 92 µM; nearly all actives have a fitted effect of over 50% in size
# Summary of the method: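 Counter screen in wild-type HCT-116 cells: compounds dissolved in DMSO are pin-transferred onto overnight-plated cells and left 2hr at 37C. ATP-based CellTiter-Glo luminescence then measures viable cells.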
# [3] = qHTS assay to identify small molecule agonists of the sonic hedgehog signaling (Shh) pathway - cell viability counter screen (AID 1259366); further: nearly all actives have a fitted effect of over 50% in size
# Summary of the method: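 Cells are plated at 2,000 per well and left 4hr at 37C, 5% CO2 before compound addition. After 23hr of treatment, CellTiter-Fluor reagent is added for 1hr at 37C and fluorescence is measured.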
# [4] = qHTS assay to identify small molecule antagonists of the sonic hedgehog signaling (Shh) pathway - cell viability counter screen (AID 1259367); further: nearly all actives have a fitted effect of over 55% in size
# Summary of the method: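 NIH/3T3-derived Gli1-Luc reporter cells, 2,000/well, plated 4 hr before compound addition, then stimulated with conditioned medium for 24 hr at 37C. Viability measured in the same wells by CellTiter-Fluor fluorescence, reagent added at 23 hr for 1 hr.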
# [5] = qHTS assay to identify small molecule agonists of the sonic hedgehog signaling (Shh) pathway (AID 1259368; calls by dose curve; further: series mostly up to about 92 µM; nearly all actives have a fitted effect of over 15% in size)
# Summary of the method: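 NIH/3T3-derived 3T3Gli1-Luc cells carrying a stably integrated Gli1 response element–firefly luciferase reporter were plated, left 4 hr at 37 C, then given compounds in DMSO for 24 hr. Luminescence was read 30 min after adding luciferase reagent.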
# [6] = qHTS assay to identify small molecule antagonists of the sonic hedgehog signaling (Shh) pathway (AID 1259369; calls by dose curve; further: nearly all actives have a fitted effect of over 45% in size; further: potency means the concentration at half of the fitted maximal effect)
# Summary of the method: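 NIH/3T3-derived 3T3Gli1-Luc cells with stably integrated Gli1-Luc reporter were preincubated 4hr at 37 C, then given compounds in DMSO plus Shh conditioned medium and incubated 24hr. Firefly luciferase luminescence read after 30min reagent at room temperature.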
# [7] = qHTS assay to identify small molecule agonists of the androgen receptor (AR) signaling pathway in the presence of an antagonist - cell viability counter screen (AID 1259379); further: series mostly up to about 92 µM; nearly all actives have a fitted effect of over 25% in size
# Summary of the method: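 MDA-kb2 human breast carcinoma cells (stable MMTV-luciferase, AR/GR responsive) were seeded 3,000 cells/well, pre-incubated 5 hr at 37C without CO2, then given 3.0uM nilutamide and compounds at 15 concentrations for 16 hr. Viability was read by CellTiter-Fluor fluorescence.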
# [8] = qHTS assay to identify small molecule agonists of the estrogen receptor beta (ER-beta) signaling pathway - cell viability counter screen (AID 1259380); further: nearly all actives have a fitted effect of over 30% in size
# Summary of the method: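 ER-beta-UAS-bla HEK293T cells in medium with 2% charcoal-stripped FBS were preincubated 6 hr at 37C, dosed with compound in DMSO for 16 hr, then after the bla read, CellTiter-Glo was added for 30 min at room temperature; luminescence recorded.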
# [9] = qHTS assay to identify small molecule antagonists of the estrogen receptor beta (ER-beta) signaling pathway - cell viability counter screen (AID 1259382); further: series mostly up to about 92 µM; nearly all actives have a fitted effect of over 55% in size
# Summary of the method: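 ER-beta-UAS-bla HEK293T cells (2,000/well, 2% charcoal-stripped FBS) were pre-incubated 6 hr at 37C, then given compound plus 1nM final 17-beta-estradiol for 16 hr. Viability was read in the same wells by CellTiter-Glo luminescence after 30 min at room temperature.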
# [10] = qHTS assay to identify small molecule agonists or antagonists of the thyroid stimulating hormone receptor (TSHR) signaling pathway - wild type cell line counter screen (AID 1259384; calls by dose curve)
# Summary of the method: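 Wild-type Hek293 cells, 800/well, 18 h at 37C, then compound with Ro20-1724 for 30 min RT. cAMP by HTRF (cAMP-d2/anti-cAMP cryptate), 1 h RT, fluorescence read. 15 concentrations, triplicates.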
# [11] = target: Thyrotropin receptor (Homo sapiens) (UniProt P16473); test: qHTS assay to identify small molecule antagonists of the thyroid stimulating hormone receptor (TSHR) signaling pathway (AID 1259385; calls by dose curve; further: nearly all actives have a fitted effect of over 20% in size)
# Thyrotropin receptor (Homo sapiens), sequence (P16473 whole entry, looked up): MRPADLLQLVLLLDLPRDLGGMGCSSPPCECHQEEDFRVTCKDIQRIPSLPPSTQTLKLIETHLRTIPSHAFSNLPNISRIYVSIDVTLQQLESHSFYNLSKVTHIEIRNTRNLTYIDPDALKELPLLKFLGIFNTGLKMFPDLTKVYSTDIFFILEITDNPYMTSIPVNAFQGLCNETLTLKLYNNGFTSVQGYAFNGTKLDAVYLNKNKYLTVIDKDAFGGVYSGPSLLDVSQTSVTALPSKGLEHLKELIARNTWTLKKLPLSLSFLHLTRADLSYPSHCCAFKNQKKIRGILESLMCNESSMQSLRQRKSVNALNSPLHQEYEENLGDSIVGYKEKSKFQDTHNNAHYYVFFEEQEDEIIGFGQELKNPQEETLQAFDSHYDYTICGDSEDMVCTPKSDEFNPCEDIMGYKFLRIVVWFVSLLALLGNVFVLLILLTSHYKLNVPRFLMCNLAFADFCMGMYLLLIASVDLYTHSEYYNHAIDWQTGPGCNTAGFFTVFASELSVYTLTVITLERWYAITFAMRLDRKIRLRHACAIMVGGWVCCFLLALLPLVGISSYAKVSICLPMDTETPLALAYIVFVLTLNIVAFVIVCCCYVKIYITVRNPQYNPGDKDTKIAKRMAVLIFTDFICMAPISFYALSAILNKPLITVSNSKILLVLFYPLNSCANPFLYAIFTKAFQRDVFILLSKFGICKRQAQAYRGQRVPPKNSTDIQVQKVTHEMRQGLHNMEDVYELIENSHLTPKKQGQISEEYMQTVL
# Summary of the method: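 TSHR-HEK293 cells (800/well) plated 18 h, then compounds with Ro20-1724 and TSH at 1.5 ng/mL final, 30 min at room temperature. cAMP quantified by HTRF (cAMP-d2/anti-cAMP-cryptate, 1 h); 15 concentrations in triplicate.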
# [12] = qHTS assay to identify small molecule agonists of the estrogen receptor alpha (ER-alpha) signaling pathway in the presence of an antagonist - cell viability counter screen (AID 1259386);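 further: series mostly up to about 92 µM; cells exposed to compounds for 22 h at 37 °C before the viability read; nearly all actives have a fitted effect of over 30% in size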
# Summary of the method: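 VM7Luc4E2 cells (endogenous full-length ER-alpha, 4×ERE-luciferase) were held 5 days in phenol red-free medium with 10% charcoal-stripped FBS, plated, then given 10.0nM ICI-182,780 and compounds at 15 concentrations for 22hr at 37C; viability read by CellTiter-Fluor fluorescence.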
# [13] = target: Progesterone receptor (Homo sapiens) (UniProt P06401); test: qHTS assay to identify small molecule agonists of the progesterone receptor (PR) signaling pathway (AID 1346784; calls by dose curve; further: nearly all actives have a fitted effect of over 30% in size)
# Progesterone receptor (Homo sapiens), sequence (P06401 whole entry, looked up): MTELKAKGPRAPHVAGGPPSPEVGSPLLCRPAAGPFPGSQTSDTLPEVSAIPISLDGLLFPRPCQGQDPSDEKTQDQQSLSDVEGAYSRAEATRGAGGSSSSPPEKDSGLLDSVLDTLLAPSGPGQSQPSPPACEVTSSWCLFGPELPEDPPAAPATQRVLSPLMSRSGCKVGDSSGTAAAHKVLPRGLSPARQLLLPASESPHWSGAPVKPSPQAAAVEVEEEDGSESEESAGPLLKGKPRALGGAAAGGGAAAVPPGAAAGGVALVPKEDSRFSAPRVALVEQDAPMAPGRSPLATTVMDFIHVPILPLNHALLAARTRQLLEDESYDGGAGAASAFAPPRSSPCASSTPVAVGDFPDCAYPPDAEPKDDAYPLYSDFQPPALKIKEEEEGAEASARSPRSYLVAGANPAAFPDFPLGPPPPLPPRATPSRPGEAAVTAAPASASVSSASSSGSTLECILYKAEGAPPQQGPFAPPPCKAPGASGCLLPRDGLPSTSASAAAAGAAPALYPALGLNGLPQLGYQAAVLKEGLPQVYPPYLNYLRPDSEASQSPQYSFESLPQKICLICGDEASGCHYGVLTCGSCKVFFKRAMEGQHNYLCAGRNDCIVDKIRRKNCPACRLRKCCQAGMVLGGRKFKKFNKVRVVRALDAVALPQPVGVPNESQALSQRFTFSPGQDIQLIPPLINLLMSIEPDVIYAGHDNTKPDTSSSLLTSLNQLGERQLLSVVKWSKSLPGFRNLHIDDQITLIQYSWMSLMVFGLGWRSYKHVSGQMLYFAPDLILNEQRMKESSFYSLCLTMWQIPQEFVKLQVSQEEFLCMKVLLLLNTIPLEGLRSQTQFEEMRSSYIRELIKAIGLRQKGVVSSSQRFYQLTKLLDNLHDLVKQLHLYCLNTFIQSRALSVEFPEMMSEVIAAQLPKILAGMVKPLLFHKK
# Summary of the method: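 Cells (PR-UAS-bla HEK 293T, GripTite) were plated in assay medium containing 2% charcoal-stripped FBS and incubated 6 hr. Test compounds in DMSO were added for 16 hr at 37C. FRET substrate was then loaded for 2 hr at room temperature before fluorescence reading.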
# [14] = target: Progesterone receptor (Homo sapiens) (UniProt P06401); test: qHTS assay to identify small molecule antagonists of the progesterone receptor (PR) signaling pathway (AID 1346795; active means well fitted inhibition curve with a large enough effect in the signal ratio in the repeat runs, not every such curve was filed as active; the % refers to the signal ratio; further: potency means the concentration at half of the fitted maximal effect)
# Summary of the method: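 Antagonist mode: compounds tested against 1 nM (final) promegestone stimulation in HEK293T cells expressing PR-UAS-bla reporter, 16 hr at 37C, 5% CO2; beta-lactamase activity detected via B/G FRET substrate after 2 hr at room temperature.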
# [15] = qHTS assay to identify small molecule phospholipidosis (PLD) inducers (AID 1259344; active means well fitted curve in the direction sought with a large enough effect; an effect the other way counts as inactive or inconclusive)
# Summary of the method: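 HepG2 cells, 900/well, treated with compound plus LipidTOX Red for 24 h at 37 C; amiodarone positive and DMSO negative controls. Fixed with paraformaldehyde/Hoechst, then high-content imaging scored LipidTOX pit count and integrated intensity per well and per cell.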
# [16] = target: Estrogen receptor beta (Homo sapiens) (UniProt Q92731); test: qHTS assay to identify small molecule agonists of the estrogen receptor beta (ER-beta) signaling pathway (AID 1259377; active means well fitted activation curve with a large enough effect in the signal ratio in the repeat runs, not every such curve was filed as active; the % refers to the signal ratio; further: potency means the concentration at half of the fitted maximal effect)
# Estrogen receptor beta (Homo sapiens), sequence (Q92731 whole entry, looked up, the tested form may be a part): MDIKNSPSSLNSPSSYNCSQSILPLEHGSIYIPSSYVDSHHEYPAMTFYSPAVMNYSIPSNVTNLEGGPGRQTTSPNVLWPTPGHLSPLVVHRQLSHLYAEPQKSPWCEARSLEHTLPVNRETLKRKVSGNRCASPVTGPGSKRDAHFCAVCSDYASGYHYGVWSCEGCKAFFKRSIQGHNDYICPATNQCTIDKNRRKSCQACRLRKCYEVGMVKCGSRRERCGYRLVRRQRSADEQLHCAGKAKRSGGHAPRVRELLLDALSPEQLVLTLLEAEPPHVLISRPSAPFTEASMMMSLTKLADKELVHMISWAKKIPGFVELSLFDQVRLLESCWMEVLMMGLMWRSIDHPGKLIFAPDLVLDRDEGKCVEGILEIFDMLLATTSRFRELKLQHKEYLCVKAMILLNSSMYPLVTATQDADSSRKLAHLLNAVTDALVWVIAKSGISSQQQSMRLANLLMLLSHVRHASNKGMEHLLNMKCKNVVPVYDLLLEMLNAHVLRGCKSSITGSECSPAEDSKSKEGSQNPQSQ
# Summary of the method: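 Agonist mode cell assay in GripTite HEK293T cells expressing an ER-beta fusion that drives beta-lactamase from an Upstream Activator Sequence; 16 hr compound exposure at 37C, then 2 h LiveBLAzer B/G FRET substrate at room temperature, fluorescence read-out.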
# [17] = target: Estrogen receptor beta (Homo sapiens) (UniProt Q92731); test: qHTS assay to identify small molecule antagonists of the estrogen receptor beta (ER-beta) signaling pathway (AID 1259378; active means well fitted inhibition curve with a large enough effect in the signal ratio in the repeat runs, not every such curve was filed as active; the % refers to the signal ratio)
# Summary of the method: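 ER-beta-UAS-bla HEK293T cells in 2% charcoal-stripped FBS medium treated with compound plus 1nM final 17-beta-estradiol for 16 hr at 37C. Beta-lactamase reporter read by FRET substrate fluorescence after 2 hours at room temperature.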
# [18] = target: Androgen receptor (Homo sapiens) (UniProt P10275); test: qHTS assay to identify small molecule agonists of the androgen receptor (AR) signaling pathway in the presence of an antagonist (AID 1259381; calls by dose curve; further: nearly all actives have a fitted effect of over 15% in size)
# Androgen receptor (Homo sapiens), sequence (P10275 whole entry, looked up): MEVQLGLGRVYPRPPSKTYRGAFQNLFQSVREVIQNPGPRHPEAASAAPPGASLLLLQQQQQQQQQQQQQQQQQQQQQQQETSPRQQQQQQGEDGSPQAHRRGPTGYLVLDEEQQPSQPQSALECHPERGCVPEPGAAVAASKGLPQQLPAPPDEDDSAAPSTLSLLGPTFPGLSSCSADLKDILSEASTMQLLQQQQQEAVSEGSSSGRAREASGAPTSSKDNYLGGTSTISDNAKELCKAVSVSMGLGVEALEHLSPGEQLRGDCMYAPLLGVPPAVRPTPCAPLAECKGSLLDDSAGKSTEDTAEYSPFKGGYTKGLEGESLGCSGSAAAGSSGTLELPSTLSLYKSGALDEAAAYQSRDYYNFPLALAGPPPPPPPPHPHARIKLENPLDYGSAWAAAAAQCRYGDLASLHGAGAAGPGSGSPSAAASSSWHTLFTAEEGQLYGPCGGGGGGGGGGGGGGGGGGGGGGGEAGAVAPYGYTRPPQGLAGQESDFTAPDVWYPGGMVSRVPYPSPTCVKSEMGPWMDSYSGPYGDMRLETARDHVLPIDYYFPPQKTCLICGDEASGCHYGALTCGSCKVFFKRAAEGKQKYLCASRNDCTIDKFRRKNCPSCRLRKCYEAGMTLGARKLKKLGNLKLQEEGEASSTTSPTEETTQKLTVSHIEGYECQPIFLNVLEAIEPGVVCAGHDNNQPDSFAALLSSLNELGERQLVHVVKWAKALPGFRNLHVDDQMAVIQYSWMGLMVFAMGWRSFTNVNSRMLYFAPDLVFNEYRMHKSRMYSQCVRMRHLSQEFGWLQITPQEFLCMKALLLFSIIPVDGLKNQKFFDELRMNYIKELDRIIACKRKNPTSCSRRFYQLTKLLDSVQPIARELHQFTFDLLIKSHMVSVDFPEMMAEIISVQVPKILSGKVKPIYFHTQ
# Summary of the method: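 MDA-kb2 human breast carcinoma cells carrying an MMTV-luciferase reporter (AR- and GR-responsive) were treated with compounds at 15 concentrations plus 3.0uM final nilutamide for 16hr at 37C without CO2; luminescence was read after ONE-Glo addition.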
SMILES,Potency [1],outcome [2],Potency [3],Potency [4],outcome [5],Potency [6],outcome [7],Potency [8],Potency [9],outcome [10],Potency [11],outcome [12],outcome [13],Potency [14],outcome [15],Potency [16],outcome [17],outcome [18]
C=CCO,28.5 µM (active) and inactive,inactive,inactive,inactive,inactive,inactive,inactive,inactive,inactive,inactive,inactive,inactive,inactive,inactive,–,–,–,–
NCC(O)c1ccc(O)cc1 (stereo not given),inactive,inactive,inactive,inactive,inactive,inactive,inactive,inactive,inactive,inactive,inactive,inactive,inactive,inactive,inactive,inactive,inactive,–
c1ccc2c(c1)Oc1ccccc1O2,inactive,inactive,inactive,inactive,inactive,inactive,inactive,inactive,–,–,inactive,inactive,–,inactive,–,–,–,–
OC(O)C(Cl)(Cl)Cl,inactive,inactive,inactive,inactive,inactive,inactive,inactive,inactive,–,inactive,inactive,inactive,–,inactive,inactive,inactive,inactive,–
O=[N+]([O-])c1ccc(Oc2ccc(Cl)cc2Cl)cc1,inactive,inactive,inactive,inactive,inactive,inactive,inactive,inactive,inactive,–,inactive,inactive,–,15.4 µM (active) and 9.69 µM (active),–,61.4 µM (active) and inactive,inactive,–
COCCl,inactive,inactive,inactive,inactive,inactive,16 µM (active) and inactive,inactive,inactive,–,–,inactive,inactive,inactive,inactive,–,inactive,inactive,inactive
c1ccc2c(c1)oc1ccccc12,inactive,inactive,inactive,inactive,inactive,inactive,inactive,inactive,inactive,–,inactive,inactive,inactive,inactive,–,inactive,inactive,–
CCN(CC)CCO,inactive,inactive,inactive,inactive,inactive,inactive,inactive,inactive,inactive,inactive,inactive,inactive,inactive,inactive,–,inactive,inactive,–
CC(C)C#N,inactive,inactive,inactive,inactive,inactive,inactive,inactive,inactive,–,inactive,inactive,inactive,inactive,inactive,–,–,–,–
CC(C)(C)C(O)(CCc1ccc(Cl)cc1)Cn1cncn1 (stereo not given),inactive,inactive,inactive,inactive,inactive,–,inactive,–,–,inactive,inactive,inactive,–,17.4 µM (active) and 24.3 µM (active),–,–,–,–
